Bioassay records as filed in PubChem BioAssay.
Pf growth 96h: P. falciparum growth inhibition at 96 hour, primary screen for plastid delayed-death inhibitors; P. falciparum luciferase reporter growth, 96 h; Potency, µM (series often up to 28.7 µM), without a hit: at the highest dose activity change, negative = inhibition, most hits filed as inhibitors; actives 6.9% (n = 320,000); AID 504834; also: potency is read from the fitted curve at half-maximal effect
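Erythrocytes infected with luciferase-expressing P. falciparum were dispensed at 2% hematocrit and 0.05% parasitemia (final), then incubated with compounds 96 hours at 37 C in 5% CO2. Luminescence after detection reagent addition reported growth.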
Pf growth 48h: P. falciparum growth inhibition at 48 hours (one generation); actives 5.9% (n = 310,000); Potency, µM (highest dose often 28.7 µM), for inactives: top-dose activity change, negative = inhibition, usual class: inhibitors; P. falciparum luciferase growth in erythrocytes, 48 h; AID 504832; also: potency is read from the fitted curve at half-maximal effect
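Compounds are pin-transferred into medium, infected erythrocytes (2% hematocrit, 0.1% parasitemia final) are added, and plates sit one parasite generation at 37 C in 5% CO2. Detection reagent is then added and luminescence measured.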
HCMV antiviral: blocks human cytomegalovirus replication | actives 4.5% (n = 410,000) | activity change, negative = inhibition, % at 57.5 µM | AID 1259415 | HFF cells, HCMV-luciferase reporter, 72 h; active compounds read low; in the data active = activity change below about -60%; inconclusive = no clear call, values can overlap the other calls; inactive = above about -39%
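Human foreskin fibroblasts infected with luciferase-reporter HCMV at MOI 1 PFU/cell, compounds at two doses. Luciferase measured 72 h post infection; normalized to buffer-only basal and Salinomycin (10uM) controls.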
HCV inh: blocks hepatitis C virus | Huh7.5.1 HCVcc-Cre infection, luciferase reporter, 44 h | Potency, µM (titrated, usually from 41.8 µM), without a hit: at the highest dose activity change, negative = inhibition, usual class: inhibitors | actives 3.4% (n = 340,000); also: potency is read from the fitted curve at half-maximal effect
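Luciferase read-out (15 sec integration) after a 15 min room-temperature substrate step quantifies HCVcc-Cre infection. Cells, 1,000 per well, had compound added 4 h post-plating, then virus at ~0.5 moi, and were cultured 44 h.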
Active calls of the source: *; ? = inconclusive; / = no result shown; [ ] = remark or other dose. An excerpt weighted towards active compounds, which were near 13% of everything screened. Unless noted, calls follow the shape of the dose curve; as a rule, active = well fitted inhibition curve with a large enough effect; inconclusive = small, poorly fitted or top-dose-only effect, or another doubt; inactive = no such curve, though single readings can be large or run the other way. % is scaled to controls: 0 for no effect and ±100 for the full control effect.

SMILES | Pf growth 96h | Pf growth 48h | HCMV antiviral | HCV inh
CCOCCc1nn2c(=O)cc(COC(=O)CNC(=O)c3ccc(F)cc3)nc2s1 | / | / | 6 | /
Cc1onc(-c2cccc(Cl)c2Cl)c1C(=O)O/N=C(\N)c1ccc([N+](=O)[O-])o1 | 10µM* | ? | -28 | ?
COC(=O)C1=Nc2ccccc2/C1=C\c1c(O)n(-c2ccc(Br)cc2)c(=O)[nH]c1=O | 8% | 14% | 28 | ?
CCCOc1ccccc1C1NC(=O)NC(C)=C1C(=O)OCc1ccccc1 (configuration not stated) | -4% | 13µM* | ? | ?
Cc1cccc(CNC(=O)C2CCN(c3nn4cc(-c5ccc(F)cc5)nc4s3)CC2)c1 | / | / | 0 | /
Cc1ccc(-c2nc3c4ccccc4n(CC(=O)N4CCN(c5ccc(F)cc5)CC4)c(=O)n3n2)cc1 | / | / | 23 | /
COc1ccccc1/C=C/C1(C(=O)NC2CCCC2)CC(=O)N1c1ccc(C)cc1 (configuration not stated) | -16% | ? | -98* | ?
O=C(Nc1ccc(F)cc1F)N1CCCC(c2nc(-c3ccc(F)cc3)no2)C1 (configuration not stated) | 43% | 30% | ? | ?
CCCC(=O)N1CCN(c2ccc(NC(=O)c3ccc([N+](=O)[O-])o3)cc2Cl)CC1 | 21% | ? | -109* | ?
S=C(NCc1ccc(Cl)cc1)Nc1ccccc1 | -7% | 0% | -66* | -29%
Cc1sc2ncnc(Sc3nnc4sc5ccccc5n34)c2c1C | ? | 2.9µM* | / | 0%
O=C(c1cccnc1)N1CC(=O)N2[C@@H](CO)[C@@H](c3ccc(Br)cc3)[C@@H]2C1 | / | / | -12 | /
CN1CCN(CC(=O)Nc2ccc(Oc3ccccc3)cc2)CC1 | 31% | ? | ? | ?
O=C(NCC(c1cccnc1)N1CCN(Cc2ccccc2)CC1)C(=O)Nc1cccc(F)c1 (configuration not stated) | / | / | 17 | /
Fc1ccc(-c2nn(-c3ccc(Cl)cc3)c3c2cnc2ccc(F)cc23)cc1 | / | / | 8 | /
O=C1NC[C@@H](CCCCN2C[C@H](Cc3ccc(O)cc3)N(CCc3ccc(O)cc3)C(=O)C2=O)N(Cc2ccccc2)C1=O | / | / | -22 | /
O=C(c1cccs1)N(Cc1ccco1)c1nc(-c2ccc(F)cc2)cs1 | -12% | 13µM* | -25 | ?
CCOC(=O)c1cc(-c2ccccc2)nn1Cc1ccccc1 | / | / | 59 | /
O=C(NC1CCN(c2ncccn2)CC1)c1ccccc1Cl | 10µM* | -10% | 22 | 9%
CCOc1cccc(C2c3[nH]c4ccccc4c3CCN2C(=O)Cc2cccc(OCC)c2OCC)c1 (configuration not stated) | / | / | -3 | /
Cc1cc2nc(-c3ccc(NC(=O)c4ccc(OCC(C)C)cc4)cc3)oc2cc1C | / | / | 15 | /
CN(C)S(=O)(=O)c1cccc(NC(=O)c2ccc(OC(F)(F)F)cc2)c1 | 0% | 54% | -95* | ?
COC(=O)CN1C(=O)S/C(=C/c2ccc(N3CCCCC3)o2)C1=O | 11% | 49% | -104* | ?
CCOc1cc2c(cc1OCC)C(c1ccccc1)N(c1ccccc1)C(=O)C2 (configuration not stated) | 4.1µM* | ? | -2 | ?
CCOC(=O)N1CCc2c(sc(NCc3ccc(N(C)C)cc3)c2C(=O)Nc2ccc(OC)cc2)C1 | / | / | -65* | /
SMILES | Pf growth 96h | Pf growth 48h | HCMV antiviral | HCV inh
COc1ccccc1Cn1c(/C=C/c2ccccc2)nc2ccccc21 | ? | ? | -25 | 10µM*
Cc1ccc(/C=C/C(=O)O)cc1S(=O)(=O)N(CCO)CCO | 9.3µM* | -12% | 11 | 0%
CN1C(=O)C(n2ccc3ccccc32)c2cc(OC(F)(F)F)ccc21 (configuration not stated) | / | / | -9 | /
Cc1cccc(N2CCN(C(=O)CSc3nc4ccccc4nc3N3CC(C)OC(C)C3)CC2)c1C (configuration not stated) | ? | ? | -5 | 6.3µM*
Cc1cccc(-c2nc3c4ccccc4nc(NCc4ccccc4Cl)n3n2)c1 | / | / | 98 | /
Oc1ccc(COCc2ccc(F)cc2)c2cccnc12 | 4.1µM* | 2.9µM* | / | /
CCN(c1ccccc1)S(=O)(=O)c1ccc(Cl)c(NC(=O)CN(C)Cc2cccc(F)c2)c1 | / | / | ? | 8.9µM*
CCCc1nn2c(=O)cc(CSCC(=O)Nc3nnc(CC)s3)nc2s1 | 10µM* | -16% | -16 | 17%
CSC(=NC#N)N1CCN(c2cccc(Cl)c2)CC1 | -15% | ? | -67* | 9%
CC(=O)c1cccc(Nc2c3c(nc4nc(-c5cccs5)nn24)CCCC3)c1 | / | / | 56 | /
COc1ccccc1C(=O)NC(CCSC)C(=O)N1CCC(Cc2ccccc2)CC1 (configuration not stated) | ? | 15µM* | -17 | ?
CCCN(CCC)Cc1c(C(=O)N/N=C/CCc2ccccc2)nnn1-c1nonc1N | 9.3µM* | -2% | -18 | 1%
Cc1cccc(NC(=O)c2nc[nH]c2C(=O)N[C@@H](CCCCNC(=O)OC(C)(C)C)C(=O)OC(C)(C)C)c1 | 6.6µM* | 4.7µM* | -12 | ?
CCOCCCNC(=O)C(c1ccccc1)N(Cc1ccc2c(c1)OCO2)C(=O)c1ccc(NC(C)=O)cc1 (configuration not stated) | / | / | 8 | /
CCOC(=O)Cc1c(C(=O)OCC)nnc2c(-c3ccccc3)c(C)nn12 | / | / | -7 | /
COc1ccc(NC(=O)c2ccc3nc(CCc4ccccc4)oc3c2)cc1 | / | / | 35 | /
O=C(NCC1CCCO1)c1ccc(S(=O)(=O)N2CCC(c3nc4ccc(Cl)cc4[nH]3)CC2)cc1 (configuration not stated) | -26% | 13µM* | -38 | -26%
COc1c(F)c(F)c(C(=O)Nc2ccc(N3CCN(C(C)=O)CC3)c(Cl)c2)c(F)c1F | / | ? | -83* | ?
O=C(NCc1cccnc1)c1ccc2c(c1)C(=O)N(Cc1ccccc1)C2=O | 4.1µM* | 16% | 6 | 1%
Cc1cc(C(F)(F)F)nn1CC(=O)NCc1ccco1 | 1.5µM* | 17% | -4 | -2%
COc1cc(NC(=O)C2CCN(S(=O)(=O)c3ccc4c(c3)oc(=O)n4C)CC2)cc(OC)c1 | / | / | -15 | /
Cc1onc(-c2ccccc2)c1C(=O)NC(=S)NNC(=O)c1ccncc1 | 10µM* | ? | 4 | ?
COc1cc(OC)c(C2=NOC(C(=O)Nc3c(C)nn(CC(=O)N4CCCC4)c3C)C2)cc1Cl (configuration not stated) | 5.9µM* | -7% | 3 | -10%
Cc1ccc(S(=O)(=O)N(C)CCCC(=O)Nc2ccc(F)cc2)cc1 | -20% | -8% | 4 | ?
COC(=O)c1c(-c2ccc(OC)cc2)sc2cc3c(cc12)OCO3 | 60% | 20% | 90 | 11µM*
COc1ccc(N(Cc2ccccc2)S(=O)(=O)c2cccc(C(=O)Nc3ncccc3C)c2)cc1 | ? | ? | 6 | ?
CC1=C(C(=O)OCc2ccc(C)cc2)C(c2ccccc2C(F)(F)F)CC(=O)N1 (configuration not stated) | / | / | -33 | /
CCOC(=O)C1(C)CCCCCN1C(=O)c1ccc(N(C)C)cc1 (configuration not stated) | / | / | -7 | /
CCN(CC)S(=O)(=O)c1ccc(N2CCOCC2)c(NS(=O)(=O)c2ccc(C(C)C)cc2)c1 | 1.5µM* | 2.9µM* | -24 | -9%
Cc1ccc2oc3c(c(=O)c2c1)C(c1cccc(Cl)c1)N(CCCN1CCOCC1)C3=O (configuration not stated) | ? | 2.6µM* | 1 | 5%
